Screening results: PubChem BioAssay, several laboratories
A selection: hits, their analogues and other compounds. The true share with any hit is near 3.8%.
Hsp70 act: transcriptional activators of Hsp70; HeLa Hsp70 promoter luciferase reporter, luminescence; scaled: vehicle 0, proteasome-inhibitor control 100%; activation, % at 10 µM; 200,000 tested, 0.04% active; AID 1203;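 active means activation above the mean across all tested compounds plus 3 SD, cutoff set per campaign, cut at about 5.5% in these data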;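 further: 100% = MG132 at 30 µM as the positive control and 0% = DMSO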
HSP90 inh: blocks HSP90-mediated luciferase refolding in reticulocyte lysate | 290,000 tested, 0.91% active | AID 1789 | Rabbit reticulocyte lysate, luciferase refolding luminescence, 3 h | inhibition, % at 5.6 µM;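 active means inhibition above the screen-wide mean plus 3 SD, computed separately per campaign, cut at about 16% in these data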;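 further: 0% = DMSO wells and 100% = 60 µM geldanamycin wells; inhibitors lower the luminescence because luciferase stays unfolded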
HSF1 activator: increases HSF-1 driven luciferase reporter signal. NIH3T3-HGL HSF-1 luciferase reporter, MG132, 8 h; 100% = twice DMSO control signal. activation, % at 9 µM. 300,000 tested, 1.7% active. AID 504408;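 active means mean replicate activation of at least 50% with a set share of replicates each reaching 50%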;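 further: 0% = median of the neutral control wells and 100% = twice that signal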
NALP1 inh: NALP1 inhibition; AID 2071; S. cerevisiae NALP1/ASC/caspase-1 growth, X-gal OD620, 72 h; inhibition, % at 10 µM; 280,000 tested, 0.61% active; in the data active means inhibition mostly above about 24%, no sharp cut-off; inactive means mostly below about 32%
p-CIP stab down: compounds decreasing mouse p/CIP protein stability; Q05BA5; F442A p/CIP-EGFP cells, EGFP fluorescence, 16 h; decrease of EGFP signal, % at 10 µM; 290,000 tested, 0.01% active; AID 1984;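 active means EGFP signal decrease of at least 30% at 10 µM or well 3 SD below plate mean, unless failing retest; inactive means the rest, including hits failing retest or dose response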
Target sequence (Q05BA5 1-1403): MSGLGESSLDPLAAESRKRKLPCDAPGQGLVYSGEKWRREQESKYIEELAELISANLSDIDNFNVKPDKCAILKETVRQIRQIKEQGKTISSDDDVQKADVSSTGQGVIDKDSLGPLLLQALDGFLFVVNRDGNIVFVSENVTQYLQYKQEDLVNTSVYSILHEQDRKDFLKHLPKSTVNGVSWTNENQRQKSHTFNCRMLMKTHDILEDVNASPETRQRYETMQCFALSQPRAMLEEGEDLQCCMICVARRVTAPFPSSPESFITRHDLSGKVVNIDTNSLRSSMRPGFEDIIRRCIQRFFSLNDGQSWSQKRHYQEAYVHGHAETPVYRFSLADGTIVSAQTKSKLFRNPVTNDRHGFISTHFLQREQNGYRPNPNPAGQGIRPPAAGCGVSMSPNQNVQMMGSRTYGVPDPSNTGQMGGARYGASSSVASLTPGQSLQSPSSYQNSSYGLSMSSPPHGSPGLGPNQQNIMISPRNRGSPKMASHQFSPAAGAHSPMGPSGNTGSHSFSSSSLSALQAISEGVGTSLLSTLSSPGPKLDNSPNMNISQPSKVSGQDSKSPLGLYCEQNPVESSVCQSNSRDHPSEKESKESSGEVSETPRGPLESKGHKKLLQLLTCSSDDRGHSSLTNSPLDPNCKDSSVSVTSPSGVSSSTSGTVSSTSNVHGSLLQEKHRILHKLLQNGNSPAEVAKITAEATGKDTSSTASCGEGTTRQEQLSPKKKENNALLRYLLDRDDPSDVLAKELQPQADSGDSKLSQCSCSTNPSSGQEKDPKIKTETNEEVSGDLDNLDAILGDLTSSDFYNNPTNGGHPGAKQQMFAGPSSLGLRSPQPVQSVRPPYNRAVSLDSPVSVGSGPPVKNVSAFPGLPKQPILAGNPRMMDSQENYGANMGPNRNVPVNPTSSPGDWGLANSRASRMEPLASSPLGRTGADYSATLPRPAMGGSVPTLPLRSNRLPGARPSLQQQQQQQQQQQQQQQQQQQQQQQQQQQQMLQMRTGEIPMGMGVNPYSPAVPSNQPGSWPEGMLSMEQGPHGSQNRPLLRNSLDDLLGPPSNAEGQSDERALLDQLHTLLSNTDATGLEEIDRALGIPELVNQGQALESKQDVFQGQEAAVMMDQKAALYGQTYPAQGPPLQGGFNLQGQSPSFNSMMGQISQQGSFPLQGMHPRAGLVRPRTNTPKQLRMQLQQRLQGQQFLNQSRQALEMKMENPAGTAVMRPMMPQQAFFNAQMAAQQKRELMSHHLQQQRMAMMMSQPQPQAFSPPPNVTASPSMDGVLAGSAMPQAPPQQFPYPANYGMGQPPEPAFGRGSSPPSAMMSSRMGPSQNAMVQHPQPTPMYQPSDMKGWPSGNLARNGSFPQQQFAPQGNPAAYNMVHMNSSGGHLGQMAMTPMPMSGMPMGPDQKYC
HSF1 inhib: HSF1 inhibition. NIH3T3-HGL HSE-luciferase, MG132-induced, luminescence 8 h; active compounds read low. activity change, negative = inhibition, % at 7.5 µM (by protocol). 300,000 tested, 0.77% active. AID 2098;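 active means more than half of replicate wells show activity change below -50%, luminescence cut by over half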;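 further: luciferase reports HSF-1 transcriptional activity via heat shock element; 0% = median of DMSO wells and -100% = zero luminescence signal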
Active calls of the source: *; . = not tested or not shown.

SMILES	Hsp70 act	HSP90 inh	HSF1 activator	NALP1 inh	p-CIP stab down	HSF1 inhib
O=C(C1CCC(CNS(=O)(=O)c2cccc3cccnc23)CC1)N1CCCC1 (stereo not drawn)	0	3	-89	12	1	-86*
Cc1cccc(Nc2nc(N)c([N+](=O)[O-])c(NCc3ccccc3)n2)c1	.	3	20	-6	-3	8
CCOc1ccc(CNC(=O)CCS(=O)(=O)c2ccc3c(c2)oc(=O)n3C)cc1	.	-7	-81	18	3	-76*
c1ccc(Nc2c(-c3ccco3)nc3ccccn23)cc1	0	-8	81*	17	-11	44
CCOC(=O)c1c(C)[nH]c(C)c1S(=O)(=O)N1CCOCC1	.	0	20	8	4	-2
COC(=O)/C(=C/c1ccc2c(c1)c1ccccc1n2C)NC(=O)c1ccccc1	0	-6	73*	42	3	31
CC(NC(=O)C1CCC(C)(C(=O)O)C1(C)C)c1ccccc1 (stereo not drawn)	.	3	26	14	0	1
CS(=O)(=O)Nc1cccc2cccnc12	0	-2	.	-7	-5	.
COc1cccc(NC(=O)n2ncc3c(C)cccc32)c1	.	35*	2	5	-11	3
CC(=O)c1cccc(NC(=O)c2cc(-c3ccco3)on2)c1	.	5	5	12	-2	21
COc1ccc(OC)c(C(=O)NC2CCSc3ccccc32)c1 (stereo not drawn)	.	-3	18	-7	-2	10
Cc1cccc(NC(=S)NNC(=O)c2sccc2C)c1	0	0	57*	-9	3	29
CC(C)(C)c1ccc(-n2nc(C(N)=O)c(O)cc2=O)cc1	0	4	-9	2	-10	4
COCCN1Cc2cccc(C(=O)NCCc3ccccc3)c2C1=O	.	0	-1	16	-9	-1
Cc1ccc(C)c(Nc2nc(-c3ccncc3)nc3ccccc23)c1	.	0	6	18	-22	-4
Cc1cc(Cl)c2oc(C(=O)N(C)Cc3cc(C)[nH]n3)c(C)c2c1	.	-2	5	3	-8	7
O=C(/C=C/Sc1ccccc1)c1ccccc1	0	0	117*	6	2	80
O=C1CCCCc2sc(Br)c([N+](=O)[O-])c2N1	.	1	132*	-17	-29	77
CCOC(=O)C1CCCN(S(=O)(=O)c2nc3nc(C)cc(C)n3n2)C1 (stereo not drawn)	.	2	.	19	-11	.
COc1ccc(S(=O)(=O)NCC2CCCO2)cc1NC(=O)c1ccc(Cl)cc1 (stereo not drawn)	.	.	-2	.	.	-3
Cc1ccc(CCN2CCN=C2N(C)C)cc1	.	1	-11	3	-14	1
Cc1cccc(N2C(=O)CC(NNc3nc4ccccc4s3)C2=O)c1 (stereo not drawn)	0	3	109*	30	2	49
CC(=O)N1c2ccc(S(=O)(=O)N3CCCC(C(=O)N4CCC(C)CC4)C3)cc2CC1C (stereo not drawn)	.	3	10	12	-16	4
CC(=O)Nc1ccc(OS(=O)(=O)c2ccc(C)cc2C)cc1	0	-1	-2	13	-6	-2
CC(=O)c1ccc(N2CCN(S(=O)(=O)c3cn(C)c(C)n3)CC2)cc1	.	-1	-2	4	9	2
COc1ccc(N=NC2=C(O)CC(C)(C)CC2=O)cc1	0	-3	58*	-12	-11	45
Cc1sc2cc3c(c(C(=O)c4ccccc4)[n+]2c1C)-c1cccc2cccc-3c12	0	3	-38	10	-7	-44
CCOc1cc(-c2sc(Nc3ccccc3)n[n+]2C)ccc1OC	.	-3	-5	-10	-2	-4
CCN1CCc2c(sc(NC(=O)c3cc4ccccc4cc3OC)c2C(N)=O)C1	.	-2	-64	24	-4	-51*
O=C1CC(N2CCCCCC2)C(=O)N1c1ccc(F)cc1 (stereo not drawn)	0	1	-37	37*	-22	-27
